The whole screen tested about 5,500 compounds, of which about 2,000 (36%) were called active. Not shown: some 18% with an inconclusive outcome. No stated cut-off is given here; in the data, active means normalized growth mostly below about 0.91 (no sharp cut-off); inconclusive means no clear call, values can overlap the other calls; inactive means mostly above about 0.92. The list shows a part of the results.
Experiment: chemical genetic growth profiling, strain panel (AID 1159580);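 further: tested at 20 µM; growth read once vehicle control cultures reached saturation at 30 °C; 1 = growth at the plate median or of vehicle wells; lower values mean less growth of the strain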
Conditions: growth OD

Measured: normalized growth

CCN(CCO)CCCC(C)Nc1ccnc2cc(Cl)ccc12 (configuration not stated)
inactive: S. cerevisiae deletion strains, locus YJR075W, strain HOC1, active compounds read low 1.01 | S. cerevisiae deletion strains, locus YKL009W, strain mrt4, active compounds read low 1.03 | S. cerevisiae deletion strains, locus YKL068W, active compounds read low 0.998 | S. cerevisiae deletion strains, locus YKL085W, strain MDH1 (second series), active compounds read low 1 | S. cerevisiae deletion strains, locus YKL085W, strain MDH1, active compounds read low 1 | S. cerevisiae deletion strains, locus YKL160W, strain elf1, active compounds read low 0.995 | S. cerevisiae deletion strains, locus YKL190W, strain CNB1, active compounds read low 1.02 | S. cerevisiae deletion strains, locus YKR001C, strain vps1, active compounds read low 1.03 | S. cerevisiae deletion strains, locus YKR026C, strain gcn3, active compounds read low 1 | S. cerevisiae deletion strains, locus YKR091W, strain srl3, active compounds read low 1 | S. cerevisiae deletion strains, locus YLL001W, strain dnm1, active compounds read low 0.988 | S. cerevisiae deletion strains, locus YLL026W, active compounds read low 1.01 | S. cerevisiae deletion strains, locus YLL041C, strain sdh2, active compounds read low 1.01 | S. cerevisiae deletion strains, locus YLR027C, strain aat2, active compounds read low 1 | S. cerevisiae deletion strains, locus YLR039C, strain RIC1, active compounds read low 1.04 | S. cerevisiae deletion strains, locus YLR058C, strain SHM2, active compounds read low 1.01 | S. cerevisiae deletion strains, locus YLR102C, strain apc9, active compounds read low 1.01 | S. cerevisiae deletion strains, locus YLR113W, strain HOG1, active compounds read low 1.03 | S. cerevisiae deletion strains, locus YLR221C, strain rsa3, active compounds read low 0.996 | S. cerevisiae deletion strains, locus YLR258W, strain gsy2, active compounds read low 0.999 | S. cerevisiae deletion strains, locus YLR262C, strain YPT6 (second series), active compounds read low 0.989 | S. cerevisiae deletion strains, locus YLR262C, strain YPT6, active compounds read low 1.06 | S. cerevisiae deletion strains, locus YLR268W, strain sec22, active compounds read low 1.02 | S. cerevisiae deletion strains, locus YLR320W, strain mms22, active compounds read low 0.997 | S. cerevisiae deletion strains, locus YLR330W, strain CHS5, active compounds read low 1.01 | S. cerevisiae deletion strains, locus YLR342W, strain FKS1 (second series), active compounds read low 1.02 | S. cerevisiae deletion strains, locus YLR342W, strain FKS1, active compounds read low 0.997 | S. cerevisiae deletion strains, locus YLR357W, strain rsc2, active compounds read low 1.02 | S. cerevisiae deletion strains, locus YLR370C, strain arc18, active compounds read low 1 | S. cerevisiae deletion strains, locus YLR371W, strain rom2, active compounds read low 1 | S. cerevisiae deletion strains, locus YLR384C, strain iki3, active compounds read low 1 | S. cerevisiae deletion strains, locus YLR418C, strain cdc73, active compounds read low 1.04 | S. cerevisiae deletion strains, locus YML016C, strain PPZ1, active compounds read low 1 | S. cerevisiae deletion strains, locus YML032C, strain rad52, active compounds read low 1.05 | S. cerevisiae deletion strains, locus YML120C, strain ndi1, active compounds read low 0.999 | S. cerevisiae deletion strains, locus YML124C, strain tub3, active compounds read low 1.01 | S. cerevisiae deletion strains, locus YMR058W, strain fet3, active compounds read low 1 | S. cerevisiae deletion strains, locus YMR078C, strain ctf18, active compounds read low 1.03 | S. cerevisiae deletion strains, locus YMR125W, strain sto1, active compounds read low 1 | S. cerevisiae deletion strains, locus YMR129W, active compounds read low 1 | S. cerevisiae deletion strains, locus YMR205C, strain PFK2, active compounds read low 0.986 | S. cerevisiae deletion strains, locus YMR223W, strain ubp8, active compounds read low 1.02 | S. cerevisiae deletion strains, locus YMR231W, strain pep5, active compounds read low 0.987 | S. cerevisiae deletion strains, locus YMR263W, strain SAP30, active compounds read low 1.01 | S. cerevisiae deletion strains, locus YMR307W, strain GAS1, active compounds read low 1.11 | S. cerevisiae deletion strains, locus YNL067W, strain RPL9B, active compounds read low 1.01 | S. cerevisiae deletion strains, locus YNL071W, strain lat1, active compounds read low 1 | S. cerevisiae deletion strains, locus YNL128W, strain TEP1, active compounds read low 1.02 | S. cerevisiae deletion strains, locus YNL153C, strain GIM3, active compounds read low 1 | S. cerevisiae deletion strains, locus YNL183C, strain NPR1, active compounds read low 0.952 | S. cerevisiae deletion strains, locus YNL209W, strain ssb2, active compounds read low 1 | S. cerevisiae deletion strains, locus YNL233W, strain BNI4, active compounds read low 1.01 | S. cerevisiae deletion strains, locus YNL248C, strain rpa49, active compounds read low 1 | S. cerevisiae deletion strains, locus YNL250W, strain rad50, active compounds read low 1.03 | S. cerevisiae deletion strains, locus YNL271C, strain bni1, active compounds read low 1.01 | S. cerevisiae deletion strains, locus YNL298W, strain CLA4, active compounds read low 1.02 | S. cerevisiae deletion strains, locus YNL307C, strain MCK1, active compounds read low 1.01 | S. cerevisiae deletion strains, locus YNL322C, strain KRE1 (second series), active compounds read low 1 | S. cerevisiae deletion strains, locus YNL322C, strain KRE1, active compounds read low 1.01 | S. cerevisiae deletion strains, locus YNR049C, strain mso1, active compounds read low 0.999 | S. cerevisiae deletion strains, locus YNR052C, strain pop2, active compounds read low 1.02 | S. cerevisiae deletion strains, locus YOL006C, strain TOP1, active compounds read low 1.01 | S. cerevisiae deletion strains, locus YOL012C, strain htz1 0.994 | S. cerevisiae deletion strains, locus YOL147C, strain pex11, active compounds read low 1.02 | S. cerevisiae deletion strains, locus YOR001W, strain rrp6, active compounds read low 1 | S. cerevisiae deletion strains, locus YOR061W, strain CKA2, active compounds read low 1.01 | S. cerevisiae deletion strains, locus YOR069W, strain VPS5, active compounds read low 1.01 | S. cerevisiae deletion strains, locus YOR070C, strain gyp1, active compounds read low 0.995 | S. cerevisiae deletion strains, locus YOR080W, strain dia2, active compounds read low 0.997 | S. cerevisiae deletion strains, locus YOR083W, strain WHI5, active compounds read low 0.996 | S. cerevisiae deletion strains, locus YOR106W, strain vam3, active compounds read low 1.01 | S. cerevisiae deletion strains, locus YOR136W, strain idh2, active compounds read low 1.03 | S. cerevisiae deletion strains, locus YOR144C, strain elg1, active compounds read low 1.02 | S. cerevisiae deletion strains, locus YOR184W, strain ser1, active compounds read low 1.03 | S. cerevisiae deletion strains, locus YOR231W, strain MKK1, active compounds read low 1.02 | S. cerevisiae deletion strains, locus YOR265W, strain rbl2, active compounds read low 1.04 | S. cerevisiae deletion strains, locus YOR270C, strain vph1, active compounds read low 1.03 | S. cerevisiae deletion strains, locus YOR290C, strain snf2, active compounds read low 1.03 | S. cerevisiae deletion strains, locus YOR316C, strain cot1, active compounds read low 1.01 | S. cerevisiae deletion strains, locus YPL051W, strain arl3, active compounds read low 0.995 | S. cerevisiae deletion strains, locus YPL055C, strain LGE1, active compounds read low 1.04 | S. cerevisiae deletion strains, locus YPL078C, strain atp4, active compounds read low 1.01 | S. cerevisiae deletion strains, locus YPL106C, strain sse1, active compounds read low 0.991 | S. cerevisiae deletion strains, locus YPL240C, strain hsp82, active compounds read low 1 | S. cerevisiae deletion strains, locus YPL241C, strain CIN2, active compounds read low 1.01 | S. cerevisiae deletion strains, locus YPL256C, strain CLN2, active compounds read low 0.966 | S. cerevisiae deletion strains, locus YPR119W, strain clb2, active compounds read low 1.01 | S. cerevisiae deletion strains, locus YPR141C, strain kar3, active compounds read low 1.02 | S. cerevisiae deletion strains, locus YPR163C, strain tif3, active compounds read low 1.01 | S. cerevisiae deletion strains, locus YPR167C, strain met16, active compounds read low 1.01 | S. cerevisiae deletion strains, strain wtn01, active compounds read low 1.01 | S. cerevisiae strains, strain wild type, active compounds read low 1.02

Source: PubChem BioAssay AID1159580 (chemical genetic matrix, 2015)
